The results in this text go back to PubChem BioAssay (NCATS).

SMILES strings stand for the structures. Records with an inconclusive call do not appear. Active and inactive are the calls of the source. Calls follow the shape of the dose curve; as a rule, active = well fitted cell-killing curve with a large enough effect; inconclusive = small, poorly fitted or top-dose-only effect, or effect the other way; inactive = no such curve, though single readings can be large or run the other way.
Potency is read from the fitted curve at half-maximal effect.

A short description of the experiment: Quantitative High-Throughput drug screen in 47 multiple myeloma cell lines against the NCATS MIPE library collection: KMS28PE_JCRB cell viability assay (AID 1918983). Also: nearly all actives have a fitted effect of over 35% in size. Particulars: KMS28PE multiple myeloma viability, CellTiter-Glo ATP, 48 h; series mostly up to 45.8 µM; viability, % of DMSO control: at the top concentration. An excerpt: PI: Beverly A. Mock Ph.D.
Laboratory of Cancer Biology and Genetics,
Center for Cancer Research, National Cancer Institute,
National Institute of Health, Bethesda, Maryland
Drug resistance and disease progression are common in multiple myeloma (MM) patients, underscoring the need for new therapeutic combinations. […] We hypothesized that effective combinations would reduce MYC expression and enhance p16 activity. […] These preclinical data identify potentially useful drug combinations for evaluation in drug-resistant MM and reveal potential mechanisms of combined drug sensitivity.
Described herein is the primary MIPE qHTS used to cherrypick compounds. Validated compounds were then further tested for potential synergistic activiy.
[1] Peat TJ, Gaikwad SM, Dubois W, Gyabaah-Kessie N, Zhang S, Gorjifard S, Phyo Z, Andres M, Hughitt VK, Simpson RM, Miller MA, Girvin AT, Taylor A, Williams D, D'Antonio N, Zhang Y, Rajagopalan A, Flietner E, Wilson K, Zhang X, Shinn P, Klumpp-Thomas C, McKnight C, Itkin Z, Chen L, Kazandijian D, Zhang J, Michalowski AM, Simmons JK, Keats J, Thomas CJ, Mock BA. Drug combinations identified by high-throughput screening promote cell cycle transition and upregulate Smad pathways in myeloma. Cancer Lett. 2023 Aug 1;568:216284. doi: 10.1016/j.canlet.2023.216284. Epub 2023 Jun 24. PMID: 37356470; PMCID: PMC10408729.
SEQUENCE No. (e.g., 1, 2, 3, etc.); […] (e.g., Cells, Incubation, Reagent, etc.); VALUE and DESCRIPTION.
1; Cells; 5 uL; white, solid bottom 1536-well Greiner assay plate.
2; Compounds; 23 nL; Kalypsis pin tool (Wako USA) equipped with a 1536-well pin head to transfer to the assay plates.
3; Incubation; 48 hours; 37C incubation.
4; Reagent;5uL; CellTiter Glo (Promega).
5; Detector; 425V; Luminescence; Viewlux PerkinElmer.
NOTES (numbers refer to Sequence numbers above)
1. The cell-based screening methods employed in this study were like those previously published. Briefly, the corresponding myeloma cell lines were screened in 1,536-well plates with 500 cells, 5-uL per well for inhibition of cell viability (assessed by measuring ATP levels with CellTiterGlo).
2. NCATS MIPE 4.0 library of approved and investigational drugs were added using the Kalypsis pin tool. Wells treated with DMSO only for 100% viability and media only for 0% viability were used as controls.
3. The assay plates were covered and incubated for 48 hours in a 37C, 5% CO2 incubator with controlled humidity.
4. After 48 hours, CellTilter-GloTM luminescent substrate mix (Promega) reagent was added to the assay plate and plates we incubated for 5 min at room temperature.
5. Signal was measured as median relative luminescence units on a ViewLux (PerkinElmer) multiplate reader.
[1] Heske CM, Davis MI, Baumgart JT, Wilson K, Gormally MV, Chen L, Zhang X, Ceribelli M, Duveau DY, Guha R, Ferrer M, Arnaldez FI, Ji J, Tran HL, Zhang Y, Mendoza A, Helman LJ, Thomas CJ. Matrix Screen Identifies Synergistic Combination of PARP Inhibitors and Nicotinamide Phosphoribosyltransferase (NAMPT) Inhibitors in Ewing Sarcoma. Clin Cancer Res. 2017 Dec 1;23(23):7301-7311. doi: 10.1158/1078-0432.CCR-17-1121. Epub 2017 Sep 12. PMID: 28899971; PMCID: PMC6636827.
For orientation: In ATP-based viability assays light output follows the ATP content of the culture.
With `O=c1[nH]c(=O)n([C@H]2C[C@@H](O)[C@@H](CO)O2)cc1C(F)(F)F`, the Potency was 16.6 µM (active).
The same measure, in the same setting: the same measure for `CN(C)CCOc1cc(-c2cn[nH]c2)ccc1NC(=O)C1COc2ccccc2O1` (stereo not given): 13.2 µM (active); for `Nc1nc(Cl)nc2c1ncn2[C@@H]1O[C@H](CO)[C@@H](O)[C@H]1F`: 0.0418 µM (active); for `CCOC(=O)N1CCN([N+]([O-])=NOc2cc(ON=[N+]([O-])N3CCN(C(=O)OCC)CC3)c([N+](=O)[O-])cc2[N+](=O)[O-])CC1`: 5.9 µM (active).
Still for that read-out and setting: the same measure for `COc1cc([C@H]2Oc3cc([C@H]4Oc5cc(O)cc(O)c5C(=O)[C@H]4O)ccc3O[C@H]2CO)ccc1O`: 20.9 µM (active); for `O=C(c1ccc(C=Cc2n[nH]c3ccccc23)cc1)N1CCNCC1`: 6.62 µM (active).
`c1ccc(-c2oc3ncnc(NC[C@@H]4CCCO4)c3c2-c2ccccc2)cc1`: the Potency was 26.4 µM (active).
The same measure, in the same setting: the same measure for `C[C@@H]1CCO[C@H]2Cn3cc(C(=O)NCc4ccc(F)cc4F)c(=O)c(O)c3C(=O)N12`: 23.5 µM (active); for `CC[C@H](CC#N)OC(=O)N[C@@H](C)c1cccc(NC(=O)Nc2ccc(-c3cnco3)c(OC)c2)c1`: 1.18 µM (active); for `C#CCN(C)CC1=Cc2ccccc2Oc2ccccc21`: 18.7 µM (active).
`COc1cc(C=CC(=O)O)ccc1O`: the “viability, % of DMSO control” value was 126% (inactive).
`CN1CCc2c(n(Cc3ccc(C(=O)NO)cc3)c3ccccc23)C1`: the Potency is 14.8 µM (active).
On the same count and under the same terms, the result for `FC(F)(F)c1ccc(C=Cc2nc(COc3ccc(CCCCn4ccnn4)cc3)co2)cc1` reads 0.132 µM (active).
With `N#CC(c1ccc(Cl)cc1)c1c(Cl)cc(-n2ncc(=O)[nH]c2=O)cc1Cl` (stereo not given), the “viability, % of DMSO control” value was 129% (inactive).
Consider `C[C@@H](O)[C@H]1C(=O)N2C(C(=O)OCOC(=O)C(C)(C)C)=C(SC3CN(C4=NCCS4)C3)[C@H](C)[C@H]12`, for which the “viability, % of DMSO control” value was 134% (inactive).
Same read-out and setting: the result for `CC[C@H](C)C(=O)O[C@H]1C[C@H](O)C=C2C=C[C@H](C)[C@H](CC[C@@H](O)C[C@@H](O)CC(=O)O)[C@H]21` reads 108% (inactive).
As for `CN(C)c1ccccc1CN1CCCN(Cc2ccccc2N(C)C)C1c1ccncc1`, the Potency is 23.5 µM (active).
Take `Cc1ccccc1C(C(=O)NC1CCCCC1)N(C(=O)CNc1ccc(C#N)cc1)c1cccc(F)c1` (stereo not given): the “viability, % of DMSO control” value was 116% (inactive).
For the compound `COc1ccnc(CS(=O)c2nc3ccc(OC(F)F)cc3[nH]2)c1OC` (stereo not given), the “viability, % of DMSO control” value is 157% (inactive).
As to `CCC(=O)N1CCN(c2ccc(-n3c(=O)ccc4cnc5ccc(-c6cnc7ccccc7c6)cc5c43)cc2C(F)(F)F)CC1`, the Potency was 0.0093 µM (active).
For `CCCCn1c(=O)n(Cc2ccccc2F)c(=O)c2[nH]c(Cc3ccc(NC(C)=O)cc3)nc21`, the Potency was 18.7 µM (active).
Same read-out and setting: the result for `CCc1cccc(CC)c1NC(=O)N1Cc2[nH]nc(NC(=O)c3ccc(N4CCN(C)CC4)cc3)c2C1` reads 14.8 µM (active); that for `CCN(CC)CCCCNc1nc2cc(Cl)c(Cl)cc2nc1-c1ccc(-c2cccs2)s1`, 18.7 µM (active); that for `CNC1CCC(N(Cc2cccc(-c3ccncc3)c2)C(=O)c2sc3ccccc3c2Cl)CC1` (stereo not given), 23.5 µM (active).
For the compound `CC(C)C[C@@H](C(=O)N[C@H](C(=O)OC1CCCC1)c1ccccc1)[C@H](O)C(=O)NO`, the Potency was 23.5 µM (active).
Regarding `C[C@@]1(C(=O)Nc2ccc(F)nc2)CCCN1c1nc(Nc2cc(C3CC3)[nH]n2)c2cccn2n1`, the Potency was 0.0296 µM (active).
`COc1cc(N2CCN(C)CC2)ccc1Nc1nc(N)c(C(=O)c2c(Cl)cccc2Cl)s1`: the Potency is 14.8 µM (active).
As for `CCC[C@@H](NC(=O)[C@@H]1[C@H]2CCC[C@@H]2CN1C(=O)[C@@H](NC(=O)[C@@H](NC(=O)c1cnccn1)C1CCCCC1)C(C)(C)C)C(=O)C(=O)NC1CC1`, the Potency was 16.6 µM (active).
With `N=C1SC(=Cc2ccc(-c3ccc4c(c3)C(=O)NC4=O)o2)C(=O)N1c1ccc(Br)cc1`, the Potency is 4.69 µM (active).
On to `CC(C)C[C@@H](N)[C@H](O)C(=O)N[C@H](C(=O)N[C@H](C(=O)N[C@@H](CC(=O)O)C(=O)O)C(C)C)C(C)C`, for which the “viability, % of DMSO control” value is 136% (inactive).
For the compound `Fc1ccc(CNc2ncnc3ccc(F)cc23)cc1`, the Potency was 11.8 µM (active).
Regarding `CNC(=O)c1ccc2c(C(=Nc3cccc(CN(C)C)c3)c3ccccc3)c(O)[nH]c2c1`, the Potency was 4.18 µM (active).
Regarding `Oc1ccc(C=Cc2cc(O)cc(O)c2)cc1`, the “viability, % of DMSO control” value is 117% (inactive).
Regarding `O=S(=O)(NCCNCC=Cc1ccc(Br)cc1)c1cccc2cnccc12`, the Potency was 18.7 µM (active).
As for `Fc1ccc(C(c2ccc(F)cc2)N2CCN(CC=Cc3ccccc3)CC2)cc1`, the “viability, % of DMSO control” value is 130% (inactive).
Take `CS(=O)(=O)c1ccc(C2=C(c3ccccc3)C(=O)OC2)cc1`: the “viability, % of DMSO control” value is 123% (inactive).
Consider `CN(C)CCOc1ccc(C(=C(CCCl)c2ccccc2)c2ccccc2)cc1`, for which the Potency is 26.4 µM (active).
On to `CN1c2ccccc2C(=O)N2CCc3c([nH]c4ccccc34)C21` (stereo not given), for which the “viability, % of DMSO control” value was 103% (inactive).
Turning to `CN1[C@H]2CC[C@H]1CC(OC(=O)c1c[nH]c3ccccc13)C2` (stereo not given in full), the Potency was 9.35 µM (active).
Same read-out and setting: the same measure for `CN(C)c1nc(Cc2ccc(NC(=O)c3ccc(C(F)(F)F)cc3)cc2)nc(N(C)C)c1CC(=O)O`: 5.26 µM (active).
